Shiga toxin inh – Shiga toxin inhibition; Vero cells, Shiga toxin protein synthesis inhibition reporter; inhibition, % at 38.7 µM; actives 9.2% (n = 290,000); AID 2315; in the data active means inhibition mostly above about 28%, no sharp cut-off; inactive means mostly below about 43%; further: 0% is about no effect
SARS PLP yeast – SARS-CoV PLP inhibition in yeast | Potency, µM (series often up to 32.9 µM), inactives show at the highest dose activity, positive = growth rescue, usual class: activators | AID 485353 | S. cerevisiae expressing SARS-CoV PLpro, growth rescue | actives 0.19% (n = 330,000); calls by dose curve; further: potency means the concentration at half of the fitted maximal effect; 0% is about no effect; nearly all actives have a fitted effect of over 55% in size
AmpC inh no detg – AmpC beta-lactamase inhibition without detergent | P00811 | AmpC nitrocefin hydrolysis, absorbance 480 nm, 0.0001% Triton | Potency, µM (doses to about 57.1 µM), for the others: top-dose activity change, negative = inhibition, hits mostly inhibitors | actives 0.52% (n = 330,000) | AID 485341;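 further: potency means the concentration at half of the fitted maximal effect; plate controls were no compound for no effect and no enzyme for full effect; nearly all actives have a fitted effect of over 20% in size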
Target sequence (P00811 whole entry, looked up): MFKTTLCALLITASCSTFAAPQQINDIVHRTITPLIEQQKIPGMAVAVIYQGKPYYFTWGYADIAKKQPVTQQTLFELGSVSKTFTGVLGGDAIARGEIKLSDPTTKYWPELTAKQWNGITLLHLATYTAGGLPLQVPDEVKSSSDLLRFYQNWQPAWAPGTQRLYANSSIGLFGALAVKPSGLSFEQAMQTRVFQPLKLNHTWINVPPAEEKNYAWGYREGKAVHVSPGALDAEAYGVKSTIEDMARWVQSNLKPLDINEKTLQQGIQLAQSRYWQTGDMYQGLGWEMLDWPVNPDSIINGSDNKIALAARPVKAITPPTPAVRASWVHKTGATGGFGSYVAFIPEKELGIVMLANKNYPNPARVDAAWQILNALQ
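20 mM phosphate pH 7.0 + 0.01% (detergent screen) or 0.0001% Triton X-100; 5.3 nM AmpC reagent; cpd preinc 15 min RT; nitrocefin (800 uM stock) to start; A480 q20 s × 4 min; Activity was normalised to no-enzyme and no-compound control wells.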
AmpC inh detg – blocks E. coli AmpC beta-lactamase in detergent assay | P00811 | AmpC hydrolysis of nitrocefin, absorbance 480 nm, 0.01% Triton | Potency, µM (series often up to 114 µM), without a hit: at the highest dose activity change, negative = inhibition, usual class: inhibitors | actives 0.041% (n = 370,000) | AID 485294;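 further: potency means the concentration at half of the fitted maximal effect; 0% = no-compound wells and -100% = no-enzyme wells; nearly all actives have a fitted effect of over 25% in size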
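20 mM phosphate pH 7.0 + 0.01% (detergent screen) or 0.0001% Triton X-100; 5.3 nM AmpC reagent; cpd preinc 15 min RT; nitrocefin (800 uM stock) to start; A480 q20 s × 4 min; Activity was normalised to no-enzyme and no-compound control wells.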
AMA1-RON2 inh – disrupts binding of P. falciparum AMA1 to RON2; AlphaScreen AMA1-biotinylated RON2 peptide binding; Potency, µM (highest dose often 58.2 µM), for inactives: at the top dose activity change, negative = inhibition, usual class: inhibitors; actives 0.2% (n = 360,000);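 further: potency means the concentration at half of the fitted maximal effect; 0% = vehicle wells and -100% = peptide control; nearly all actives have a fitted effect of over 45% in size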
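AMA1 (3D7) with his tag at 25 nM final met compounds first, then biotinylated RON2 peptide at 25 nM; detection used donor plus acceptor beads, 10 µg/mL apiece, read by AlphaScreen after 30 min at room temperature.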
CHX counter – affects cycloheximide protein synthesis inhibition readout, counter-screen; cell reporter, cycloheximide protein synthesis inhibition counterscreen; actives 12% (n = 300,000); AID 2314; max response, %; in the data active means max response mostly above about 13%, no sharp cut-off; inactive means mostly below about 14%; further: read at 38.3 µM for the half of the compounds with a filed dose; 0% is about no effect
* marks the source's active call; other numbers are inactive results; u = inconclusive; x = no result given; [ ] = remark or other dose. The sample as a whole holds a higher share of hits than the screen did. Unless noted, the call rests on the fitted dose curve; in most records, active means well fitted curve in the direction sought with a large enough effect; inconclusive means small, poorly fitted or top-dose-only effect, or another doubt; inactive means no such curve, though single readings can be large; an effect the other way counts as inactive or inconclusive.

SMILES | Shiga toxin inh | SARS PLP yeast | AmpC inh no detg | AmpC inh detg | AMA1-RON2 inh | CHX counter
CCOc1ccc(C(=O)NC(=S)Nc2ncccc2C)cc1[N+](=O)[O-] | 33* | 26% | -2% | -1% | 78% | 25*
CCCCCn1c(NCc2ccccc2OC)nc2ccccc21 | x | x | x | -2% | x | x
O=C(OCC(=O)N1CCc2ccccc21)c1cccnc1 | 45* | -9% | -16% | -2% | 34% | 33*
CCCCn1c(N)c(N(CC(C)C)C(=O)CN2C(=O)NC3(CC(C)CC(C)(C)C3)C2=O)c(=O)[nH]c1=O (configuration not stated) | x | 3% | 35µM* | -10% | -10% | x
CCOC(=O)c1ccc2c(c1)N(CC#N)C(=O)C(C)(C)O2 | 31 | 0% | 2% | 0% | 0% | 17*
COc1ccc(NC(=O)CN2CCN(S(=O)(=O)N(C)C)CC2)cc1 | x | -4% | -19% | -12% | 2% | -2
O=C(CSc1nc2ccccc2n1Cc1ccccc1Cl)N/N=C/c1ccccc1C(=O)O | 39 | -1% | -36% | 9% | 21% | 17*
O=C(NCc1cccnc1)c1ccc(Cl)cc1[N+](=O)[O-] | 13 | 3% | -9% | -3% | -2% | -4
O=C(CSc1ncn(-c2ccccc2)n1)Nc1nccs1 | 35 | -3% | -8% | -1% | 0% | 5
COC(=O)c1cc(-c2ccc(OC)cc2)n[nH]1 | 103* | -1% | -24% | 1% | -3% | 27*
Cc1cc(C)c2c(CC(=O)Nc3nccs3)coc2c1 | 11 | 1% | -13% | 5% | 5% | 20*
Cc1ccc(-n2sc3ccccc3c2=O)cc1S(=O)(=O)N1CCCCC1 | 15 | -28% | -54% | -13% | -10% | 12*
CC(/C=C/c1ccccc1)=N\NC(=O)c1ccc(Br)cc1 | 16 | 1% | 1% | -9% | 56% | -4
Cc1cccc(-c2nc(C)cc(=O)[nH]2)c1 | -1 | 0% | -9% | 4% | 3% | -2
COc1ccc(NC(=O)c2ccc(C)o2)c([N+](=O)[O-])c1 | 39 | 13% | -22% | -8% | -3% | 22*
Cn1nc(CSc2ccccc2)c(C=O)c1Cl | 56 | -9% | -20% | 5% | 19% | 41*
CCOc1ccc2[nH]c(=O)c(C(c3nnnn3Cc3ccco3)N3CCN(C)CC3)cc2c1 (configuration not stated) | 96* | -5% | -2% | -2% | -4% | 29*
CCOc1ccc(-c2nc(CSc3nnc(N)s3)cs2)cc1 | 117* | u | -3% | -5% | 0% | 31*
O=C(Cc1nc2ccccc2[nH]1)c1ccc([N+](=O)[O-])cc1 | 60* | 0% | -36% | u | 65% | 29*
CCCSc1nnc(-c2ccccc2N)c(=O)[nH]1 | 93* | -10% | -17% | 9% | -3% | 31
Cc1ccc(CCNC(=O)C2CCN(S(=O)(=O)N3CCC4(CC3)OCCO4)CC2)cc1 | -15 | -7% | -1% | -3% | -2% | 1
Cc1cc(N2CCN(C(=O)c3ccco3)CC2)c2ccccc2n1 | -8 | 1% | -11% | u | 29% | 0
O=c1c2cc(N3CCOCC3)ccc2[nH]c(=S)n1Cc1ccccc1Cl | 3 | -1% | -1% | -9% | 53% | 4
CCc1ccccc1NC(=O)c1sc2nc(C)cc(C)c2c1N | 50 | -11% | -23% | -5% | 16% | 12
Cc1ccc(/C=C2\SC(=S)N(c3cccnc3)C2=O)cc1 | 2 | 0% | -15%[11.4 µM] | u | -6% | 12
SMILES | Shiga toxin inh | SARS PLP yeast | AmpC inh no detg | AmpC inh detg | AMA1-RON2 inh | CHX counter
CCOC(=O)Cc1ccc(NC(=O)N2CCSc3ccccc32)cc1 | x | x | x | 3% | x | x
CCNC(=S)NNC(=O)c1cc(-c2cccc(C)c2)nc2ccccc12 | 33 | -10% | -49% | 2% | 27% | 21*
Oc1cc2c(cc1CN1CCN(c3ccccc3)CC1)CCC2 | 14 | 2% | -24% | -15% | 28% | -2
O=C(O)Cn1cc(/C=C2/NC(=O)N(c3ccc(Cl)cc3)C2=O)c2ccccc21 | 7 | 3% | -7% | u | 3% | -8
O=C(NCCNC(=O)c1ccc(Cl)cc1Cl)c1ccc(Cl)cc1Cl | x | x | x | x | 32% | x
CCOC(=O)/C(=N\Nc1ccccc1[N+](=O)[O-])c1csc(N)n1 | 36 | -1% | -29% | -6% | u | 21*
O=C(NCCCc1ccccc1)c1ccncc1 | -9 | 3% | -18% | -13% | 3% | 9
CCCCCCCSc1nnc(-c2ccccc2N)c(=O)[nH]1 | 21 | -19% | -41% | -2% | -14% | 0
OCCNCCCCOc1ccc(OCc2ccccc2)cc1 | 86* | -6% | 43% | 2% | -11% | 34*
C=CCn1c(O)c(C(C)=NCc2cccnc2)c(=O)[nH]c1=O | -9 | 6% | -24% | -16% | 2% | -1
O=C(NCCc1c[nH]c2ccccc12)Nc1ccccc1C(F)(F)F | x | x | x | 2% | x | x
CCN1C(=O)C(=Cc2ccc(C)s2)C(=O)N(CC)C1=S | 44* | 4% | -53% | u | 10%[11.6 µM] | 21
Cn1c(SCc2c(Cl)cccc2Cl)nnc1-c1cccs1 | 32 | -4% | -48% | -14% | -5% | 17
CCOC(=O)c1[nH]c2ccc(OC)cc2c1NC(=S)N1CCN(c2ccc(F)cc2)CC1 | -7 | 10% | 6% | -6% | 2%[11.6 µM] | -2
O=C(NN=C1CCCC1)c1ccccc1O | 58* | 7% | -32% | -9% | 2% | 18*
O=C(CSc1ccccn1)Nc1ccc2c(c1)C(=O)c1ccccc1C2=O | 20 | -3% | -13% | u | -11% | 43*
Brc1cc2c(cc1Cn1c(-c3cncs3)nc3ccccc31)OCO2 | -3 | 0% | -3% | u | 4% | -1
COc1cccc(/C=C2\Oc3ccc(O)cc3C2=O)c1O | -6 | 0% | -22% | -6% | 4% | -5
O=C(CCSc1nnnn1-c1ccccc1)N1CCOCC1 | 36* | 0% | -14% | -6% | 17% | 15
CC(C)COc1ccc(-c2nnc(-c3ccco3)o2)cc1 | 37 | -10% | 9% | -2% | -2% | 30*
Cc1ccc(NC(=O)CSc2nnc(-c3ccc(Br)cc3)o2)c(C)c1 | x | x | x | 8% | x | x
COc1ccc(NC(=O)c2cccc(OC(=S)N3CCOCC3)c2)cc1 | 21 | 1% | -13% | 0% | 9% | 6
COc1ccc2nc(/C(C#N)=C\c3ccc(C(=O)O)cc3)[nH]c2c1 | -5 | -4% | -35% | 1% | 12% | -1
O=C(ONC1=NCCCCC1)c1ccc(Cl)cc1 | 37 | -29% | -15% | u | 0% | 17*
Cc1ccc(NC(=O)C2C3C=CC(O3)C2C(=O)O)cc1C (configuration not stated) | x | -6% | -10% | 0% | -1% | 52*
